Source: the supplement of paper PMC10849652
The full data set covers some 7,900 targets. This sample favours those with a hit. About 0.6% of all pairs of compound and target were hits.

Experiments:
Assay in all cases: log2 fold change, soluble protein after heating vs DMSO (PISA); higher = thermal stabilisation; K562 cells, 10 uM, 30 min; active = over 0.2 and 3.5 SD of the protein, either way, in both replicates (recomputed)
[1] = compound: C1=CC=C(C=C1)[C@H](COC2=CC3=C(C=C2)NC(=O)N3)NC(=O)C4=CC=CN(C4=O)CC5=CC(=C(C=C5)F)F
In short: (§1)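 Values are thermal stability changes relative to control samples and are taken from duplicates. They are stated as log2 fold changes. Before quantification by TMTpro 16plex LC-MS/MS with equalised channel sums, K562 cells at 2×10^6 cells/mL were treated with 10 μM compound for 30 min, heated in aliquots for 3 min across 48°C-58°C, pooled, extracted in PBS with 0.5% NP-40 at 4°C, and centrifuged at 21,000xg for 90 min to give the soluble supernatant.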

[2] = compound: CC1=C(SC2=C1C(=N[C@H](C3=NN=C(N32)C)CC(=O)N)C4=CC=C(C=C4)Cl)C
In short: as §1

[3] = compound: CC1=C2C(=CC=C1)N=C(N(C2=O)C3=CC=CC=C3C)CN4C=NC5=C(N=CN=C54)N
In short: as §1

[4] = compound: Cc1sc2c(c1C)C(c1ccc(Cl)cc1)=N[C@@H](CC(=O)OC(C)(C)C)c1nnc(C)n1-2
In short: as §1

[5] = compound: c1ccc([C@@H]2C[C@H]2NC2CCNCC2)cc1
In short: as §1

Measured: log2 fold change

TAX1BP1 (UniProt Q86VP1)
inactive: [1] -0.008 | [2] 0.09 | [3] 0.042 | [4] 0.029 | [5] -0.007

TBC1D15 isoform 3 (UniProt Q8TC07)
inactive: [1] -0.072 | [2] 0.013 | [3] 0.045 | [4] 0.005 | [5] -0.019

SREBF1 isoform 4 (UniProt P36956)
inactive: [1] 0.026

SPINDOC (UniProt Q9BUA3)
inactive: [1] 0.03 | [2] 0.02 | [3] -0.066 | [4] 0.145 | [5] 0.041

SRPRB (UniProt Q9Y5M8)
inactive: [1] -0.005 | [2] 0.014 | [3] 0.034 | [4] -0.017 | [5] -0.016

TBC1D9B (UniProt Q66K14)
inactive: [1] -0.025 | [2] 0.093 | [3] 0.042 | [4] 0.02 | [5] -0.062

SRPRA (UniProt P08240)
inactive: [1] 0.001 | [2] -0.032 | [3] 0.031 | [4] -0.061 | [5] -0.038

SRSF10 (UniProt O75494)
UniProt O75494, sequence (O75494 whole entry, looked up): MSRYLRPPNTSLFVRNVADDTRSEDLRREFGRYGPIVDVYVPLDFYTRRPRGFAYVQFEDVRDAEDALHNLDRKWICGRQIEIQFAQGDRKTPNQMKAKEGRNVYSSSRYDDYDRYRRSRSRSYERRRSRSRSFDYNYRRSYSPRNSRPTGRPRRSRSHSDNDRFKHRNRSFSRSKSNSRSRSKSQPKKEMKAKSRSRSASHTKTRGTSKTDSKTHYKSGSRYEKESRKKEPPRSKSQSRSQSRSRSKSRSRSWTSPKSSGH
inactive: [1] 0.001 | [2] -0.475 | [3] -0.187 | [4] 0.249 | [5] 0.17

STK17B (UniProt O94768)
inactive: [1] 0.043

SNRPD3 (UniProt P62318)
UniProt P62318, sequence (P62318 whole entry, looked up): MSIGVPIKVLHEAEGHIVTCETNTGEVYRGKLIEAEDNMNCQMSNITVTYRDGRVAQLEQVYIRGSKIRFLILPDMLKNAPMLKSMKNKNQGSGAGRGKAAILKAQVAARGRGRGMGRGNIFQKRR
inactive: [1] 0.035 | [2] -0.029 | [3] 0 | [4] 0.106 | [5] 0.036

STRN (UniProt O43815)
inactive: [1] -0.025 | [2] 0.011 | [3] -0.003 | [4] -0.108 | [5] -0.017

SMAP (UniProt O00193)
inactive: [1] -0.082 | [2] 0.011 | [3] 0.03 | [4] -0.039 | [5] 0.003

TARBP1 (UniProt Q13395)
UniProt Q13395, sequence (Q13395 whole entry, looked up): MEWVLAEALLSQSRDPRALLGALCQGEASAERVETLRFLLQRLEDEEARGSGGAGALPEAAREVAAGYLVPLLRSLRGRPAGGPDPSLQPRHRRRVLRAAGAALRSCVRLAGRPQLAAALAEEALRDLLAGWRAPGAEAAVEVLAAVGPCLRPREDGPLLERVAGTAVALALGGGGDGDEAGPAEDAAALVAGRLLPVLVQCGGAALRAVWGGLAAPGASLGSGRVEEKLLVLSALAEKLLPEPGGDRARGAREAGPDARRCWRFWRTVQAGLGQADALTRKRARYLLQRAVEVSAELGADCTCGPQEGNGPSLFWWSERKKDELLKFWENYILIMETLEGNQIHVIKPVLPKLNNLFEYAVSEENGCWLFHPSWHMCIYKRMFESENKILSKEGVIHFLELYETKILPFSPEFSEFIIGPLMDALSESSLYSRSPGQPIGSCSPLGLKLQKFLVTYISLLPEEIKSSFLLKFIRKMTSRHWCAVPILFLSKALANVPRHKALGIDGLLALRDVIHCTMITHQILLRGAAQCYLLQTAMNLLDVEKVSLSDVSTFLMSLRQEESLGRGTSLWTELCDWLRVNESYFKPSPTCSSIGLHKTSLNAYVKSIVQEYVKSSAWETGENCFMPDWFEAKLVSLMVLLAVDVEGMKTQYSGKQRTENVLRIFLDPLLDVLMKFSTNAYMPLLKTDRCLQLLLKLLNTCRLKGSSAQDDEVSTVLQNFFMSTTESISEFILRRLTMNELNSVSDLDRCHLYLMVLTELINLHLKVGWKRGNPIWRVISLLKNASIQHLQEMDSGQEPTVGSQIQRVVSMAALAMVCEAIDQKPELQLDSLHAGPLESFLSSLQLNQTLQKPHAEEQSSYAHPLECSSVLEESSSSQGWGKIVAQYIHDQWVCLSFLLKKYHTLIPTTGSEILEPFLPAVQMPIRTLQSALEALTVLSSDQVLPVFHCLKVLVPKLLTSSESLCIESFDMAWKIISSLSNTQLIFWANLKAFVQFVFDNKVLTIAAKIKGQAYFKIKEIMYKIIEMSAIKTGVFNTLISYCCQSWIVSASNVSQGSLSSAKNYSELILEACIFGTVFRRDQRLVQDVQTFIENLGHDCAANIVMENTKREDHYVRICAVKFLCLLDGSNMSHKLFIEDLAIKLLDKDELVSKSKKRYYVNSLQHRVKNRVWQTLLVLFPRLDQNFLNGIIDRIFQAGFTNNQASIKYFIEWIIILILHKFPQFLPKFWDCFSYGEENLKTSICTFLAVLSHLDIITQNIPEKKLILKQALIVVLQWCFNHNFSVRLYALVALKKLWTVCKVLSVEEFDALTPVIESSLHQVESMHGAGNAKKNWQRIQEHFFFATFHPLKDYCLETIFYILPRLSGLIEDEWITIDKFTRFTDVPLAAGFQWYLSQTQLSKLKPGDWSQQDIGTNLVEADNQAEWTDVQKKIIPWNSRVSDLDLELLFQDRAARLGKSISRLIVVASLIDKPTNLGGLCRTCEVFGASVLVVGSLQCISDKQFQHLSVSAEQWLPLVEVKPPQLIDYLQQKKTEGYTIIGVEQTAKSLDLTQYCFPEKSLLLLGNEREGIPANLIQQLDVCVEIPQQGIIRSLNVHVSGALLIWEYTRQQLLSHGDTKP
inactive: [1] -0.058 | [2] 0.048 | [3] 0.081 | [4] -0.073 | [5] -0.027

SRXN1 (UniProt Q9BYN0)
inactive: [1] -0.02 | [2] 0.086 | [3] 0.117 | [4] -0.05 | [5] 0.086

STIM1 (UniProt Q13586)
inactive: [1] -0.051 | [2] 0.044 | [3] 0.008 | [4] -0.014 | [5] -0.019

SLK isoform 2 (UniProt Q9H2G2)
UniProt Q9H2G2, sequence (Q9H2G2 whole entry, looked up): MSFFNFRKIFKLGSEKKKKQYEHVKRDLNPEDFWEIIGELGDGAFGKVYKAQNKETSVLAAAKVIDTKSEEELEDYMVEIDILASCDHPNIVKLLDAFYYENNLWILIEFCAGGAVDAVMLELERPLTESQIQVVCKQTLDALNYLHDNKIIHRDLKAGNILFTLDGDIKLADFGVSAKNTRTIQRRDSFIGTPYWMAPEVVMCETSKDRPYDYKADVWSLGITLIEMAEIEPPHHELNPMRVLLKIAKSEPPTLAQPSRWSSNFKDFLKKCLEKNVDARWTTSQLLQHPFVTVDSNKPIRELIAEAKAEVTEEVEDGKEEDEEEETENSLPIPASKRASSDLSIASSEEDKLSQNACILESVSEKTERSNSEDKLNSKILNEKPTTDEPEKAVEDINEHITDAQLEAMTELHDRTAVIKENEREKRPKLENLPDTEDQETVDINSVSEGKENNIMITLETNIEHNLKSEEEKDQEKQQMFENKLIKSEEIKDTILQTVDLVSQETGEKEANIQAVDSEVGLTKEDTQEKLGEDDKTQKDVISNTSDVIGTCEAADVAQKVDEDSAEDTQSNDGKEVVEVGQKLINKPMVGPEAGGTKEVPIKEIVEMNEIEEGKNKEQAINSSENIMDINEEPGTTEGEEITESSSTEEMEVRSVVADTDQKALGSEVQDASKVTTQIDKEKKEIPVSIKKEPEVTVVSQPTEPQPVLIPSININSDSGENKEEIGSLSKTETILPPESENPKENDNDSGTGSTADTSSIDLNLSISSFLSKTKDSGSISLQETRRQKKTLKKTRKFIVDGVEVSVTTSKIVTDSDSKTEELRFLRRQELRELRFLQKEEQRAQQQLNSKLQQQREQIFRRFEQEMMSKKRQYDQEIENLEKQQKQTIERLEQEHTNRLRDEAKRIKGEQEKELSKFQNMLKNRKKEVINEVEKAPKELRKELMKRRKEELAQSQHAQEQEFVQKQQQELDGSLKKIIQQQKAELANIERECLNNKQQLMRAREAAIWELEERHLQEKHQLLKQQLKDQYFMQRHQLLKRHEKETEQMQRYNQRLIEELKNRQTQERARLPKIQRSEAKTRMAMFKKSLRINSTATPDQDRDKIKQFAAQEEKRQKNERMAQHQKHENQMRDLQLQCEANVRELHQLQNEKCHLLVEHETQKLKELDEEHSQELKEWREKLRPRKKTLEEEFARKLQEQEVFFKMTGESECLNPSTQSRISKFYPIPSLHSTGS
inactive: [1] 0.016 | [2] 0.034 | [3] 0.042 | [4] 0.021 | [5] -0.005

THRAP3 (UniProt Q9Y2W1)
inactive: [1] 0.09 | [2] 0.193 | [3] -0.072 | [4] 0.046 | [5] 0.028

SLC25A39 (UniProt Q9BZJ4)
UniProt Q9BZJ4, sequence (Q9BZJ4 whole entry, looked up): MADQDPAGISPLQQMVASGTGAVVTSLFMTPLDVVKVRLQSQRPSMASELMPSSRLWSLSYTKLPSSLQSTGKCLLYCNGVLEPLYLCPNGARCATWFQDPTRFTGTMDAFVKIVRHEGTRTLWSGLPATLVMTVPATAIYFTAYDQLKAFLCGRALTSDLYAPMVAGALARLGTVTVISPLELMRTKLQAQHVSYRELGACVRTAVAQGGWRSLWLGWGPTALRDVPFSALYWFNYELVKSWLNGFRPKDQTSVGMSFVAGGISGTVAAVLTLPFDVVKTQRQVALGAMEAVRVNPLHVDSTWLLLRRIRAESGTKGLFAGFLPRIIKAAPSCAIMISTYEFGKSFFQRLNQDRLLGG
inactive: [1] 0.031 | [2] -0.166 | [3] 0.149 | [4] 0.09 | [5] 0.019

SUPT5H (UniProt O00267)
inactive: [1] -0.05 | [2] 0.109 | [3] 0.106 | [4] 0.001 | [5] -0.051

STK4 (UniProt Q13043)
inactive: [1] -0.008 | [2] 0.088 | [3] 0.057 | [4] 0.005 | [5] -0.001

SNX5 (UniProt Q9Y5X3)
UniProt Q9Y5X3, sequence (Q9Y5X3 whole entry, looked up): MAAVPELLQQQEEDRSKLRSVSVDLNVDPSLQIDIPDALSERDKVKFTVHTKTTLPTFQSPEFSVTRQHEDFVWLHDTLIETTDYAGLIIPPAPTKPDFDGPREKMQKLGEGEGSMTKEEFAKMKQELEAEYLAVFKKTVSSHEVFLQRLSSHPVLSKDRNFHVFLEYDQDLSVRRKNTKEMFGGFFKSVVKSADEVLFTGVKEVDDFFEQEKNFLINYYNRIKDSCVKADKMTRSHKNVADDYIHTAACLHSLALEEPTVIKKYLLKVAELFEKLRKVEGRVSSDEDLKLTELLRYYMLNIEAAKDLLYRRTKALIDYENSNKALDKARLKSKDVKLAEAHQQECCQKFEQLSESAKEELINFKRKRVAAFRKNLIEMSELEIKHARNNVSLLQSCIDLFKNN
inactive: [1] -0.016 | [2] 0.045 | [3] 0.014 | [4] 0.04 | [5] -0.071

TBRG4 (UniProt Q969Z0)
inactive: [1] -0.106 | [2] 0.022 | [3] 0.077 | [4] -0.049 | [5] -0.017

TFRC (UniProt P02786)
inactive: [1] 0.058 | [2] 0.032 | [3] 0.008 | [4] 0.011 | [5] 0.021

SUGP1 (UniProt Q8IWZ8)
UniProt Q8IWZ8, sequence (Q8IWZ8 whole entry, looked up): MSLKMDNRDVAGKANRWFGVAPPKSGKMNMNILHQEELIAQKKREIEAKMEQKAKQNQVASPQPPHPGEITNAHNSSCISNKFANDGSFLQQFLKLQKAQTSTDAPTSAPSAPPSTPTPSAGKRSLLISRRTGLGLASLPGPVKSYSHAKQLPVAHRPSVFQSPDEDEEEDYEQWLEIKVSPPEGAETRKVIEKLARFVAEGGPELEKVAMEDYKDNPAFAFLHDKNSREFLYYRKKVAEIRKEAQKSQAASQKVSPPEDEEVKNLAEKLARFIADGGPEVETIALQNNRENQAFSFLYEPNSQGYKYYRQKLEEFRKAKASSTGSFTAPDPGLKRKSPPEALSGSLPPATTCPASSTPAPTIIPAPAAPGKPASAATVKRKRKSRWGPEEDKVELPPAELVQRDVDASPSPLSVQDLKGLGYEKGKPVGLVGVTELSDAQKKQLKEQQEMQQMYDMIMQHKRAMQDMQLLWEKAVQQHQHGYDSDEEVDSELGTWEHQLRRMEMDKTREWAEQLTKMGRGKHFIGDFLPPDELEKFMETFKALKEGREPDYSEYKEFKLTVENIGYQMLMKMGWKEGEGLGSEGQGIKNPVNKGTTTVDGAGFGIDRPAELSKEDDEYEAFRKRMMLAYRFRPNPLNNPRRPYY
inactive: [1] 0 | [2] -0.001 | [3] 0.066 | [4] -0.046 | [5] 0.019

TAOK1 (UniProt Q7L7X3)
inactive: [1] 0.057 | [2] 0.095 | [3] 0.041 | [4] 0.012 | [5] 0.002

STARD7 (UniProt Q9NQZ5)
UniProt Q9NQZ5, sequence (Q9NQZ5 whole entry, looked up): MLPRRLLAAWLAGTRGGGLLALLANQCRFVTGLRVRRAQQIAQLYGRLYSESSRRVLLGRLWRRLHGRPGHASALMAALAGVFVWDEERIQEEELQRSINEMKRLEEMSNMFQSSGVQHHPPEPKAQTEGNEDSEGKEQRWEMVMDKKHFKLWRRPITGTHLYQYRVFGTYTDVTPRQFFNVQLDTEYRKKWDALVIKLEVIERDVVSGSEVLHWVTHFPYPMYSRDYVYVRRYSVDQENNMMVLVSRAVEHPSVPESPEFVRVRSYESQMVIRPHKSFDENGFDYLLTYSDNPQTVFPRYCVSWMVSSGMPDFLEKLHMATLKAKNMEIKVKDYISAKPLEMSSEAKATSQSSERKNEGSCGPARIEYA
inactive: [1] -0.018 | [2] 0.075 | [3] 0.145 | [4] 0.063 | [5] -0.017
